# Measured values: PubChem BioAssay AID1159580 (chemical genetic matrix, 2015)
# About 2,000 (36%) of roughly 5,500 compounds were called active. Roughly 18% stayed inconclusive and do not appear here. Some of the results follow. Unmarked numbers belong to inactive results. Cut-off read from the data, not from the text of the source: active = normalized growth mostly below about 0.91 (no sharp cut-off); inconclusive = no clear call, values can overlap the other calls; inactive = mostly above about 0.92.
# Experiment: chemical genetic growth profiling, strain panel (AID 1159580);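 note: tested at 20 µM; growth read once vehicle control cultures reached saturation at 30 °C; 1 = growth at the plate median or of vehicle wells; lower values mean less growth of the strain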
# Conditions: S. cerevisiae deletion strains, growth OD
compound,measurement,setting,value
CCOC(=O)C1C(=O)C=C(c2cccs2)CC1c1ccc(OC)c(OC)c1Cl (stereo unspecified),normalized growth,"locus YAL013W, strain DEP1, active compounds read low",0.988
same,normalized growth,"locus YBR229C, strain ROT2, active compounds read low",0.991
same,normalized growth,"locus YDL101C, strain DUN1, active compounds read low",0.995
same,normalized growth,"locus YDL134C, strain PPH21, active compounds read low",0.989
same,normalized growth,"locus YDR150W, strain NUM1, active compounds read low",0.968
same,normalized growth,"locus YEL061C, strain CIN8, active compounds read low",1.01
same,normalized growth,"locus YGR078C, strain PAC10, active compounds read low",0.979
same,normalized growth,"locus YHR030C, strain SLT2, active compounds read low",0.874
same,normalized growth,"locus YHR087W, strain rtc3, active compounds read low",0.998
same,normalized growth,"locus YJR043C, strain POL32, active compounds read low",0.983
same,normalized growth,"locus YJR075W, strain HOC1, active compounds read low",0.974
same,normalized growth,"locus YLR039C, strain RIC1, active compounds read low",0.863
same,normalized growth,"locus YLR058C, strain SHM2 (second series), active compounds read low",0.992
same,normalized growth,"locus YLR085C, strain ARP6, active compounds read low",1
same,normalized growth,"locus YLR262C, strain YPT6, active compounds read low",0.796 (active)
same,normalized growth,"locus YML094W, strain GIM5, active compounds read low",1.03
same,normalized growth,"locus YMR219W, strain ESC1, active compounds read low",0.993
same,normalized growth,"locus YMR263W, strain SAP30, active compounds read low",1.01
same,normalized growth,"locus YNL153C, strain GIM3, active compounds read low",0.988
same,normalized growth,"locus YNL298W, strain CLA4 (second series), active compounds read low",0.976
same,normalized growth,"locus YNL322C, strain KRE1, active compounds read low",0.993
same,normalized growth,"locus YNR030W, strain Alg12, active compounds read low",0.968
same,normalized growth,"locus YOL006C, strain TOP1, active compounds read low",0.895
same,normalized growth,"locus YPL055C, strain LGE1, active compounds read low",1.04
same,normalized growth,"locus YPL241C, strain CIN2, active compounds read low",1.01
same,normalized growth,"locus YPR135W, strain CTF4, active compounds read low",0.843
